These results are taken from PubChem BioAssay AID463173 (ICCB-Longwood Screening Facility, Harvard Medical School, 2010).

Molecules are shown by their SMILES. About 1,700 (3.3%) of roughly 52,000 compounds were called active. This excerpt belongs to a sample that is enriched for actives. A number with no mark means an inactive call. No stated cut-off is given here; in the data, active means survival mostly below about 52% (no sharp cut-off); inactive means mostly above about 56%.

The assay relates to Wild type. In words: growth inhibition of S. aureus wild type versus tarO mutant, primary screen, teichoic acid synthesis inhibitors, RN4220, OD600 (AID 463173). The settings on record: S. aureus RN4220 wild type/DeltatarO growth, OD600, 18 h, active compounds read low, screened at 18.75 µg/mL (by protocol).
For the compound `CCOC(=O)c1cnc2ccc(C)cc2c1NCCc1ccc(OC)c(OC)c1`, the survival was 117%.
For the compound `CCCn1c(NCc2ccccc2F)nc2ccccc21`, the survival is 89%.
To `COc1ccc(NC(=O)c2cc3c([nH]c2=O)CC(c2ccccc2)CC3=O)cc1` (stereo not given) belongs 63%; to `COc1ccc(C2C(C(N)=O)=C(C)Nc3nc(CCCO)nn32)c(OC)c1` (stereo not given), 62%; to `Oc1ccc(NCc2ccccc2OCc2ccccc2)cc1`, 100%.
As for `CC(C(=O)NCC1CCCO1)N(C(=O)c1snc(C(N)=O)c1N)c1cccc(F)c1` (stereo not given), the survival is 101%.
Regarding `COc1ccc(-n2ccnc(NCc3ccccc3Cl)c2=O)cc1OC`, the survival was 71%.
To `CCOCCCNC(=O)C(c1ccc(OC)cc1)N(Cc1ccc2c(c1)OCO2)C(=O)c1ccc(NC(C)=O)cc1` (stereo not given) belongs 69%; to `CCOC(=O)c1c(C)[nH]c(C)c1S(=O)(=O)NCC(=O)Nc1cc(C)ccc1OC`, 75%.
As for `CCCCCCC1CCC(C(=O)NC(C(=O)O)C(C)C)CC1` (stereo not given), the figure is 59%; as for `COc1ccc(Nc2c3c(nc4ccccc24)CCC3)cc1Cl`, 72%; as for `Cc1cccc(N2CCN(C(=O)c3noc4c3COc3ccc(C)cc3-4)CC2C)c1` (stereo not given), 80%.
In the case of `CSc1ncc(C(=O)NCc2ccc(C)cc2)c(-c2ccccc2)n1`, the survival was -2% (active).
Turning to `CCC1CCc2c(sc(NC(=O)C3c4ccccc4Oc4ccccc43)c2C(=O)OC)C1` (stereo not given), the survival was 80%.
As for `COc1ccc(OC)c(NC(=O)C2=C(C)C(=O)OC23CCN(C(C)C)CC3)c1`, the survival is 0% (active).
As for `COc1cc2ccccc2cc1C(=O)Nc1ccc2oc(-c3ccccc3)nc2c1`, the figure is 4% (active); as for `COc1ccc(NC(=O)Cn2c(=O)n(Cc3nc(C)no3)c(=O)c3cc4c(cc32)OCO4)cc1OC`, 70%.
Take `COc1ccc(CNc2nc(-c3ccc(Cl)cc3)cc(C(F)(F)F)n2)cc1`: the survival is -4% (active).
With `Cc1ccc(CNc2ncnc3c2cnn3-c2ccc(C)cc2C)cc1`, the survival was 73%.
Turning to `Cc1nc(N2CCOCC2)c2c(C(=O)Nc3cccc(C(F)(F)F)c3)c(C)oc2n1`, the survival was 78%.
In the case of `Cc1ccc(NC(=O)CSc2ncc3c(n2)-c2ccc(Cl)cc2N(C)S3(=O)=O)cc1F`, the survival is 69%.
Take `COc1ccc2cc(CNc3ccc(C)cc3)c(=O)n(CC(=O)Nc3ccc(C)cc3Cl)c2c1`: the survival was 74%.
As for `Cc1nn(-c2ccccc2)c(-n2cccc2)c1C(=O)NCc1ccccc1Cl`, the figure is 1% (active); as for `COc1ccccc1C(=O)Nc1ccccc1OCc1cc(=O)n2c(C)csc2n1`, 81%; as for `COCCCN(Cc1ccco1)C(=O)c1cc2c(s1)-c1ccccc1OC2`, 12% (active).
As for `CCCN(C(=O)c1nn(-c2ccc(OC)c(Cl)c2)c(=O)c2c1c1ccccc1n2C)c1ccccc1F`, the survival is 74%.
As for `CC(=O)Nc1nonc1-c1nnc(SCC(=O)Nc2ccccc2)n1-c1ccccc1`, the figure is 51%; as for `CCOC(=O)c1cnc2c(ccc3ccccc32)c1Nc1ccccc1OC`, 69%.
In the case of `Cc1ccc(CN(Cc2ccco2)C(=O)COc2ccccc2C)cc1`, the survival is 83%.
On to `Cc1ccc(CNC(=O)c2cc(-c3ccc(C)cc3)nc3n[nH]c(-c4cccc([N+](=O)[O-])c4)c23)cc1`, for which the survival is 74%.
To `Cc1[nH]n2c(=O)cc(-c3ccc(Cl)cc3)nc2c1-c1ccccc1` belongs -17% (active); to `COc1ccc(S(=O)(=O)N(Cc2ccccc2)Cc2nc3ccccc3c(=O)[nH]2)cc1`, 113%; to `Cc1ccc(CCNC(=O)c2cc3c(s2)-c2c(C)cccc2OC3)cc1`, 88%.
As for `COc1ccccc1Cn1cc(C(=O)c2ccc(C)cc2)c(=O)c2cc(C)ccc21`, the figure is 121%.
To `CCOC(=O)c1c(Oc2ccc(C(C)=O)cc2)nnc(-c2ccccc2)c1-c1ccccc1` belongs 92%.
Turning to `CCOC(=O)c1cc(-c2ccccc2)n(-c2cccc(C(=O)Nc3ccc(OC)cc3)c2)c1C`, the survival was 77%.
As for `Cn1nnc2c(NCc3ccccc3)ncnc21`, the survival is 0% (active).
As for `CCCOc1ccc(-c2cccc(NS(=O)(=O)c3ccc(CC)cc3)c2)nn1`, the figure is 69%; as for `Cn1cc(S(=O)(=O)c2cccc(Cl)c2)c(=O)c2cc(F)c(N3CCN(c4ccccc4)CC3)cc21`, 1% (active); as for `CCOC(=O)c1ccc(CN(Cc2ccc(F)cc2)S(=O)(=O)c2ccc(F)cc2)cc1`, 68%.
Regarding `CCCOc1ccc(C2C(=O)N(C3CCCCCC3)CC(=O)N2CCC)cc1OC` (stereo not given), the survival is -6% (active).
As for `COc1ccc(-c2noc(=O)n2Cc2ccccc2)cc1`, the figure is 128%.
To `COc1ccc2c(c1)c1c(c(=O)n(CCc3ccccc3)c(=O)n1Cc1ccccc1)n2C` belongs 57%; to `COC(=O)c1sccc1S(=O)(=O)N(CC(=O)NCc1ccc(F)cc1)c1ccc(C)c(C)c1`, 76%.
With `CCOC(=O)c1cnc2c(ccc3ccccc32)c1Nc1ccccc1OCC`, the survival was 109%.
As for `Cc1cccc(-c2nc3c4ccccc4nc(NCc4ccccc4Cl)n3n2)c1`, the figure is 163%; as for `Cc1oc2c(c(C)cc3oc(=O)c(CC(=O)NCCc4ccccc4)c(C)c32)c1C`, 112%; as for `Cc1ccc(Cl)cc1Nc1nc2ccccc2c2nncn12`, 92%.
As to `COc1cc(-c2nc(-c3ccc4c(c3)[nH]c(=O)n4C)no2)cc(OC)c1OC`, the survival was 83%.
To `CCCCOc1cccc(C(=O)Nc2sc3c(c2C(=O)OCC)CCCC3)c1` belongs 72%; to `Cc1cc(C(F)F)n2nc(C(=O)Nc3ccc(F)c(Cl)c3)nc2n1`, 83%.
To `CC(=O)N1CCCC1c1nc2ccccc2n1Cc1cccc(C)c1` (stereo not given) belongs 85%.
For the compound `Cc1cc2n(n1)C(c1ccccc1)Nc1ccccc1-2` (stereo not given), the survival is 123%.
As for `Cc1cc(C(=O)c2cccs2)c(N)s1`, the figure is 90%; as for `COC(=O)c1sc(NC(=O)/C=C/c2ccc(OC)c(OC)c2)c(C(=O)OC)c1C`, 55%; as for `CCOC(=O)c1c(Nc2ccc(F)cc2)nnc(-c2ccccc2)c1-c1ccccc1`, 1% (active).
To `Cc1ccc2oc(C(=O)Nc3nc(-c4ccc(F)cc4)ns3)c(C)c2c1` belongs 87%; to `Cc1ccc(Cl)cc1NC(=O)Nc1cccc(OCc2cc(=O)n3ccccc3n2)c1`, 64%.
To `COc1ccc(OC)c(NC(=O)CSc2nc3ccccc3nc2N2CCCCC2)c1` belongs -10% (active).
In the case of `Cc1cccc(NC(=O)N2CCC(CN3CCCCCC3)CC2)c1C`, the survival was 55%.
As for `O=C(Cn1nc(-c2ccc(Cl)cc2)c2ccccc2c1=O)Nc1cccc(C(F)(F)F)c1`, the survival is 71%.
As for `Cc1c(-c2cccc(NC(=O)Cc3ccccc3)c2)nc2ncccn12`, the figure is 73%.
To `CNS(=O)(=O)c1cn(CC(=O)Nc2ccc(C)cc2C)cc1S(=O)(=O)NC` belongs 121%.
For `Fc1cccc(Cl)c1Cn1c(-c2cccs2)nc2ccccc21`, the survival was 26% (active).
As for `COc1cccc(N2CCN(Cc3nnc(-c4ccc5c(c4)OCO5)o3)CC2)c1`, the figure is 102%; as for `CC(C)(C)NC(=O)C1CC(=O)OC1(C)C` (stereo not given), 107%; as for `COc1cc(NC(=O)c2noc3c2CC(C(C)(C)C)CC3)cc(OC)c1OC` (stereo not given), 68%.
As for `COc1ccc(-c2c3c(=O)n(C)c(=O)n(C)c3c3n2-c2ccccc2NC3c2ccco2)cc1` (stereo not given), the figure is 57%; as for `O=C(Nc1ccc(NC(=O)c2cc3ccccc3o2)cc1)c1ccccc1`, 80%.
As to `O=C(NCc1ccncc1)C1CCN(S(=O)(=O)c2ccccc2)CC1`, the survival is 109%.
To `CCCN(CCC)C(=O)c1cc2c(=O)n3cccc(C)c3nc2s1` belongs 80%; to `O=C(NCc1ccccc1Cl)c1ccc(CSCc2ccccc2Cl)o1`, 66%; to `Cc1cc(=O)n(Cc2cccc(Cl)c2)c2c1c(C)nn2C`, 66%.
On to `CC1CCN(S(=O)(=O)c2ccc3c(ccc(=O)n3CC(=O)NCc3ccc(Cl)cc3)c2)CC1`, for which the survival is 59%.
`COc1cccc(-n2c(C)nc3c(cnn3-c3ccc(C)c(C)c3)c2=O)c1`: the survival was 54%.
To `Cc1ccc(-n2ncc3c(NCCCc4ccccc4)ncnc32)cc1` belongs 69%; to `CC1CCN(C(=O)Cn2cc(SCC(=O)Nc3ccccc3C(F)(F)F)c3ccccc32)CC1`, 105%; to `Cc1ccc(C(=O)Nc2nnc(S(=O)(=O)N3c4ccccc4CC3C)s2)cc1` (stereo not given), 38%.
To `COc1ccc(OC)c(S(=O)(=O)Nc2cc3c(C(C)=O)c(C)oc3c3ccccc23)c1` belongs 69%; to `Cc1cccc(C)c1NC(=O)CSc1ncc2c(n1)-c1ccc(Cl)cc1N(Cc1ccccc1)S2(=O)=O`, -2% (active); to `N/C(=N\OC(=O)c1ccccc1)c1cccnc1`, 109%.
To `Cc1ccc(C)c(CN2CCCN(Cc3ccc(F)cc3)S2(=O)=O)c1` belongs -6% (active); to `CCc1ccc(NC(=O)CSc2nc3c(sc4ccccc43)c(=O)n2CCCOC(C)C)cc1`, 80%; to `COc1ccc(OC)c(CNC(=O)c2cc(=O)[nH]c3ccc(S(=O)(=O)N4CCCCC4C)cc23)c1` (stereo not given), 1% (active).
Consider `Cc1ccc2c(c1)c(=O)c(C(=O)c1ccncc1)cn2CC(=O)Nc1c(C)cccc1C`, for which the survival is 72%.
To `Cc1ccc2c(=O)c(C(=O)c3ccccc3)cn(CC(=O)Nc3ccccc3C)c2n1` belongs 65%; to `Cc1nc2c(C(=O)NCc3ccccc3Cl)cnn2c(C)c1Cc1ccccc1`, 85%; to `Cc1c(Cl)cccc1Nc1nn2c(=O)c3ccc(C(=O)NCCC4=CCCCC4)cc3nc2s1`, 74%.
As for `COc1cc(Cn2c(=O)oc3ccc(C)cc32)ccc1OCCC(C)C`, the figure is -7% (active); as for `Cc1cccc(C(=O)Nc2nnc(S(=O)(=O)N3c4ccccc4CC3C)s2)c1` (stereo not given), 21%; as for `CC(C)Cc1nn2c(=O)cc(COC(=O)c3ccc(NC(=O)c4cccs4)cc3)nc2s1`, 127%.
In the case of `CCOC(=O)c1c(C)n(-c2ccccc2)c2ccc(OC(=O)c3cccc(Cl)c3)cc12`, the survival is 78%.
Take `O=C(CSc1ccc2ccccc2n1)Nc1nsc(-c2ccc(Cl)cc2)n1`: the survival is 68%.
`CCN1CCN(c2ncc3c(n2)CCN(Cc2ccccc2C)C3)CC1`: the survival is -3% (active).
As for `COc1cc(Cl)c(C)cc1NC(=O)CSCc1nc(-c2ccc(OC)c(OC)c2)no1`, the figure is 73%.
